Bioassay records: PubChem BioAssay, National Center for Advancing Translational Sciences (NCATS)
Hits are enriched below; roughly 19% of the tested compounds scored in any of these assays.
DT40 TDP1 CPT: DT40-hTDP1 cell growth loss with CPT | chicken DT40 Tdp1-/-;hTDP1 cells + 20 nM CPT, ATP luminescence, 48 h | Potency, µM (highest dose often 46.2 µM), most hits filed as inhibitors | 420,000 tested, 12% active; further: nearly all actives have a fitted effect of over 55% in size
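Chicken DT40 Tdp1-/- cells stably complemented with human TDP1 were seeded at 400 cells/well in medium containing 20 nM camptothecin, exposed to pin-transferred compounds, and grown at 37 °C for at least 48 hr. Viability was read as ATP luminescence.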
HT1080 IDH1KD tx: kills HT-1080 cells with IDH1 knockdown; 360,000 tested, 2% active; HT-1080 IDH1 knockdown viability, ATP luminescence, 48 h; Potency, µM (titrated, usually from 46.1 µM), actives largely listed as cytotoxic
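Using the IDH1-knockdown HT-1080 line run in the same batch and compound series as the NT line, viability after 48 h at 37 °C was determined by CellTiter-Glo luminescence and expressed as % activity.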
IL1B secr inh: blocks inflammasome-driven IL-1 beta release. AID 743279. 360,000 tested, 4.7% active. activity change, % at 57.5 µM. THP-1 LPS/ATP IL-1B secretion, AlphaLISA, 16 h; active compounds read low; in the data active means activity change below about -50%; inconclusive means mostly about -30% to -49%
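THP-1 cells pretreated 1 hr with compounds (up to 57.5 uM final), then stimulated with LPS (250 ng/mL final) plus ATP (1.25 mM final); secreted IL-1B measured by AlphaLISA after 16 hr, decreased signal indicating inhibition.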
HT1080-NT tox: kills 2HG-producing HT-1080-NT fibrosarcoma cells | Potency, µM (top dose mostly 46.1 µM), most hits filed as cytotoxic | HT-1080-NT fibrosarcoma viability, CellTiter-Glo ATP luminescence, 48 h | 360,000 tested, 1.6% active;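 further: NT is the 2HG producing partner of a matched IDH1 knockdown line; nearly all actives have a fitted effect of over 55% in size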
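750 cells/well, RPMI + 5% FBS; 2 h settle, compound pin-transfer, 48 h at 37 degrees C. CellTiter-Glo 10 min RT, luminescence. Normalized to DMSO and media-only wells.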
TDP1 cell noCPT: qHTS for Inhibitors of human tyrosyl-DNA phosphodiesterase 1 (TDP1): qHTS in cells in absence of CPT; DT40 Tdp1-/- hTDP1 cells, no CPT, ATP luminescence, 48 h; Potency, µM (titrated, usually from 46.2 µM), usual class: inhibitors; 420,000 tested, 15% active; AID 686978, 2013; further: nearly all actives have a fitted effect of over 55% in size
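Luminescent ATP content (CellTiter-Glo) served as the growth readout. Knockout chicken DT40 cells expressing human TDP1 were exposed to compounds without camptothecin for a minimum 48 hr at 37 °C.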
Large screens that a line does not name were inactive; ! = repeats disagree. Unless noted, the call rests on the fitted dose curve; in most records, active means well fitted curve in the direction sought with a large enough effect; inconclusive means small, poorly fitted or top-dose-only effect, or another doubt; inactive means no such curve, though single readings can be large; an effect the other way counts as inactive or inconclusive.

COc1ccc(C2(O)C(=O)Nc3ccc(C)cc32)cc1 (stereo not drawn)	none
COc1ccccc1/C=C/c1cnccn1	TDP1 cell noCPT inconclusive (no result: HT1080 IDH1KD tx, IL1B secr inh, HT1080-NT tox)
CC1(C)CN(c2cccc(C#N)c2)C1=O	TDP1 cell noCPT inconclusive
C=CCOc1c(Br)cc(/C=C2\SC(=Nc3ccccc3)NC2=O)cc1OC	DT40 TDP1 CPT inconclusive, TDP1 cell noCPT 21µM
N#C/C(=C/C1=C(N2CCOCC2)C(=C/c2cccc([N+](=O)[O-])c2)/CC1)C(=O)Nc1ccccc1F	DT40 TDP1 CPT 10µM, TDP1 cell noCPT 8.2µM
CC1CCc2nc3ncn(CC(=O)Nc4cccc(C#N)c4)c(=O)c3cc2C1 (stereo not drawn)	TDP1 cell noCPT inconclusive (no result: HT1080 IDH1KD tx, IL1B secr inh, HT1080-NT tox)
COCCCN1C(=O)c2[nH]nc(-c3ccccc3O)c2C1c1ccc(OC)cc1 (stereo not drawn)	DT40 TDP1 CPT 16µM, TDP1 cell noCPT 29µM (no result: HT1080 IDH1KD tx, IL1B secr inh, HT1080-NT tox)
CC(C)Sc1n[nH]c(=O)n1-c1ccccc1	none
CC(C)Cc1nc2cc(NS(=O)(=O)N(C)C)cc(C(=O)N3CC4(C)CC3CC(C)(C)C4)c2n1C (stereo not drawn)	TDP1 cell noCPT inconclusive (no result: HT1080 IDH1KD tx, IL1B secr inh, HT1080-NT tox)
O=S(=O)(c1ccc(NC(=S)N2CCOCC2)cc1)N1CCCCC1	TDP1 cell noCPT 14.6µM
COc1ccccc1-c1cc(C(=O)N/N=C/c2cccs2)c2ccccc2n1	DT40 TDP1 CPT inconclusive, HT1080 IDH1KD tx inconclusive, TDP1 cell noCPT inconclusive
Cc1ccccc1-n1cc(C(=O)c2cc(Cl)ccc2O)cc(C#N)c1=O	DT40 TDP1 CPT inconclusive, TDP1 cell noCPT 12µM
NC(=O)c1cccc(CS(=O)(=O)c2ccc(Cl)cc2)c1	none
Cc1cccc(-n2ncc3c2CCCC3NC(=O)CCc2ccncc2)c1C (stereo not drawn)	DT40 TDP1 CPT 12µM, TDP1 cell noCPT 6.5µM
CC(C)C[C@@H](CN1CCC[C@H]1CN1C(=O)C(=O)NC[C@@H]1Cc1ccccc1)N1C[C@H](Cc2ccccc2)N(CCc2ccccc2)C(=O)C1=O	DT40 TDP1 CPT 23.1µM, HT1080 IDH1KD tx inconclusive, IL1B secr inh -77.4, HT1080-NT tox inconclusive, TDP1 cell noCPT inconclusive
COCCCN1C(=O)c2[nH]nc(-c3ccccc3O)c2C1c1ccc(Cl)cc1 (stereo not drawn)	DT40 TDP1 CPT 23µM, HT1080 IDH1KD tx inconclusive, TDP1 cell noCPT inconclusive
CCOc1ccc(/C(O)=C/C(=O)C(=O)Nc2ccc(S(=O)(=O)NC(C)=O)cc2)cc1	DT40 TDP1 CPT 25.9µM
C[C@]12c3[nH]c4ccc(Cl)cc4c3CCN1C(=O)[C@@H](CC(=O)NCCc1ccccn1)C[C@@H]2C(=O)N1CCOCC1	DT40 TDP1 CPT inconclusive
CC1CN(C(=O)CCC(=O)NCc2ccccc2)c2cc(Cl)ccc2O1 (stereo not drawn)	TDP1 cell noCPT inconclusive
Cc1noc(C)c1C(=O)N1CCC2(CCCN(C(=O)NC(C)C)C2)CC1	none (no result: HT1080 IDH1KD tx, IL1B secr inh, HT1080-NT tox)
CCc1cc(C(=O)N2CCCC(C(=O)c3cccc(OC(C)C)c3)C2)n(C)n1 (stereo not drawn)	DT40 TDP1 CPT 16.4µM, TDP1 cell noCPT 18.4µM
O=C(O)c1ccc(C=NNC(=O)c2cccc3ccccc23)cc1	TDP1 cell noCPT inconclusive
CCOC(=O)C1CCN(c2ccccc2CN2CCN(c3ccccc3OCC)CC2)CC1	DT40 TDP1 CPT inconclusive, TDP1 cell noCPT inconclusive
Cc1noc(-c2ccc(-c3noc(-c4cccc(Cl)c4)n3)cc2)n1	none (no result: HT1080 IDH1KD tx, IL1B secr inh, HT1080-NT tox)
COc1cc(CN2CCNC(=O)C2CC(=O)N2CCCO2)cc(OC)c1 (stereo not drawn)	none
Cc1ccc(OCc2nc3ccccc3[nH]2)cc1	DT40 TDP1 CPT inconclusive, IL1B secr inh inconclusive, TDP1 cell noCPT inconclusive
CCC(=O)N1CCc2cc(Br)cc(S(=O)(=O)N(C)c3ccc(OC)cc3OC)c21	DT40 TDP1 CPT 18µM, HT1080 IDH1KD tx inconclusive, HT1080-NT tox inconclusive, TDP1 cell noCPT 18µM
COC(=O)c1cc(S(=O)(=O)N2CCN(Cc3ccccc3)CC2)cn1C	none
N#CC1(c2ccccc2)CCC(NCCc2ccccc2)CC1 (stereo not drawn)	DT40 TDP1 CPT inconclusive, IL1B secr inh inconclusive, TDP1 cell noCPT 18µM
CCOC(=O)c1c(NC(=O)COc2ccccc2OCC)sc2c1CC(C)(C)NC2(C)C	DT40 TDP1 CPT 6.5µM, IL1B secr inh -106, TDP1 cell noCPT 5.8µM
CCCOc1ccccc1NC(=O)/C=C/C(N)=O	DT40 TDP1 CPT 1.3µM, HT1080 IDH1KD tx 10µM, HT1080-NT tox inconclusive, TDP1 cell noCPT 2.5µM
COc1ccc(NS(=O)(=O)c2ccc(NC(=S)NC(=O)C(C)C)cc2)cc1	DT40 TDP1 CPT 18.4µM, TDP1 cell noCPT 16.4µM
c1ccc(-c2oc3ncnc(NCCCn4ccnc4)c3c2-c2ccccc2)cc1	DT40 TDP1 CPT 23µM, HT1080 IDH1KD tx inconclusive, IL1B secr inh -79, HT1080-NT tox inconclusive, TDP1 cell noCPT 18µM
CC(C)c1cccc(C(C)C)c1NC(=O)c1ccccc1	none
Cc1cc(C)c2c(=O)n(CC(=O)N3CCC(N4CCCCC4)CC3)sc2n1	DT40 TDP1 CPT 14.6µM, TDP1 cell noCPT 14.6µM
CCCNC(=S)N1CCN(CC)CC1	none
COc1ccc(C)cc1NC(=O)C(OC(=O)c1ccc([N+](=O)[O-])o1)c1ccccc1 (stereo not drawn)	DT40 TDP1 CPT 16µM, TDP1 cell noCPT inconclusive
Cc1ccc(-c2nnc(SCC(=O)NC(C)(C)C)nc2-c2ccc(C)cc2)cc1	DT40 TDP1 CPT 29µM, TDP1 cell noCPT inconclusive (no result: HT1080 IDH1KD tx, IL1B secr inh, HT1080-NT tox)
Nc1ccc(C(=O)N/N=C/c2cn(Cc3ccc(F)cc3)c3ccccc23)cc1	IL1B secr inh inconclusive
Oc1ccc(/C=N/Nc2cc(N3CCOCC3)nc(N3CCOCC3)n2)cc1	DT40 TDP1 CPT 16.4µM, HT1080 IDH1KD tx inconclusive, IL1B secr inh inconclusive, HT1080-NT tox inconclusive, TDP1 cell noCPT 20.6µM
O=C(N/N=C/c1cccc2ccccc12)c1ccncc1	none
COCCNC(=O)CN(C(=O)Cn1nnc2ccccc21)c1cc(C)cc(C)c1	none
COc1ccc(OC)c(N(C)S(=O)(=O)c2ccc3c(c2)NC(=O)CC(=O)N3)c1	none (no result: HT1080 IDH1KD tx, IL1B secr inh, HT1080-NT tox)
COC(=O)COc1ccc(S(=O)(=O)NCc2cccnc2)cc1C	none
CCc1c(C)sc2c1CCN(C(=O)Nc1ccccc1Cl)C2c1ccc(OC)cc1 (stereo not drawn)	DT40 TDP1 CPT inconclusive, TDP1 cell noCPT 15µM (no result: HT1080 IDH1KD tx, IL1B secr inh, HT1080-NT tox)
Cc1ncc2c(c1CNC(=O)/C=C/c1cccs1)CCN(C(=O)c1c(C)noc1C)C2	none (no result: HT1080 IDH1KD tx, IL1B secr inh, HT1080-NT tox)
